Screening data (PubChem BioAssay)
MIN6 prolif = inducers of MIN6 beta-cell proliferation, primary screen, ATP luminescence, uHTS; 330,000 compounds, 0.29% hits; proliferation, % at 10 µM; MIN6 cells proliferation, ATPlite luminescence, 48 h; cells starved in 0.2% serum; 100% = growth in 10% serum;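 active = compounds whose signal lies at least 3.5 SD above the mean of all wells on their plate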;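 note: 0% = DMSO-treated cells in low-serum medium and 100% = 10% serum control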
GRIN3A LBD mod = binders of NR3A ligand-binding domain, primary screen, biophysical, differential scanning fluorimetry, uHTS; Glutamate receptor ionotropic, NMDA 3A (GRIN3A) ligand-binding domain; NR3A LBD differential scanning fluorimetry, Tm shift; 0% = protein alone, 100% = glycine-bound protein; 340,000 compounds, 2.5% hits; Tm shift relative to glycine control, % at 25 µM;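 active = melting temperature shift of at least 10% of the positive control shift, at one fixed dose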
pCIP destab = p/CIP-EGFP fusion destabilizers, primary screen, fluorescence, F442A cells | Q05BA5 | 16 h | decrease of EGFP signal, % at 10 µM | 290,000 compounds, 0.01% hits | AID 1984, 2009;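 active = EGFP signal decrease of at least 30% at 10 µM or well 3 SD below plate mean, unless failing retest; inactive = the rest, including hits failing retest or dose response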
MPTP block = mitochondrial permeability transition pore inhibitors, primary screen, biochemical, isolated mouse mitochondria, absorbance; inhibition, % at 10 µM; 360,000 compounds, 1.4% hits; Ca2+ swelling absorbance, 30 min;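 active = inhibition of 50% or more, scaled per plate between neutral and stimulator controls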;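 note: 0% = DMSO wells given calcium and 100% = 1 mM EGTA wells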
FAS TE block = FAS thioesterase domain inhibitors, primary screen, biochemical, fluorescence intensity, uHTS | Fatty acid synthase (Homo sapiens), P49327 | recombinant FAS-TE, OMFH fluorogenic substrate, fluorescence endpoint | inhibition, % at 15 µM | 360,000 compounds, 0.67% hits | AID 602261, 2012;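 active = compounds whose normalised, plate-corrected inhibition of enzyme fluorescence in the single-dose primary screen is 50% or more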;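 note: 0% = DMSO with enzyme and 100% = substrate without enzyme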
Rh123 counter = fluorescence retest of MPTP screen hits in isolated mitochondria, single concentration; shares compounds with MPTP block; membrane potential, Rhodamine 123 fluorescence; inhibition, % at 10 µM; 5,000 compounds, 78% hits; AID 624504, 2012; in the data active = inhibition above about 22%;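 note: 0% = DMSO vehicle and 100% = positive control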
MPTP swell DR = mitochondrial permeability transition pore inhibitors, dose response, biochemical, absorbance, uHTS hits; shares compounds with MPTP block; isolated mitochondria swelling; IC50, µM; 780 compounds, 58% hits; AID 651561, 2012; in the data active = IC50 below about 20 µM
MPTP cs DR = fluorescent counter-screen in isolated mitochondria, dose response, counter-screen for MPTP inhibitor project, biochemical, fluorescence, uHTS hits | AID 651564, 2012 | shares compounds with MPTP block | 780 compounds, 49% hits | IC50, µM | isolated mitochondria counterscreen, fluorescence read-out; in the data active = IC50 below about 80 µM
An asterisk follows results filed as active; x = no result given. Hits are enriched below; roughly 4.1% of the tested compounds scored in any of these assays.

SMILES	MIN6 prolif	GRIN3A LBD mod	pCIP destab	MPTP block	FAS TE block	Rh123 counter	others
Cc1cc(NC(=O)Nc2cccc(C(F)(F)F)c2)no1	-3	589*	10	76*	3	71*
Cc1cc2nc(C3CCCCC3)c(Cc3ccccc3)n2c(C)c1Br	x	x	x	2	16	x
O=C(CSc1nnc(CNC(=O)c2cccs2)o1)c1ccc(Cl)cc1	0	-2	-4	77*	2	30*
COc1ccc(OCc2cc(C(=O)N(C)Cc3nccn3C)no2)c2ccccc12	0	-4	-17	0	-2	x
Cc1cc(NC2CCCCC2)nc(NCc2ccccc2)n1	-6	-4	10	86*	-10	111*
O=[N+]([O-])c1cccc(S(=O)(=O)NCc2ccncc2)c1	-3	0	-16	82*	-7	60*
CC(C)CN(Cc1cc(=O)oc2cc(-c3ccccc3)c(O)cc12)CC(C)C	-6	-1	-8	93*	2	85*
COC(=O)c1ccc(-c2nc(CN3CCN(C(=O)c4ccco4)CC3)c(C)o2)cc1	x	x	x	1	-8	x
CC1CCc2nc3ccccc3c(C(=O)OCC(=O)NC3CCS(=O)(=O)C3)c2C1 (stereo not given)	-1	0	-2	-2	-4	x
c1ccc(Cn2nnc3c(N4CCN(Cc5ccc6c(c5)OCO6)CC4)ncnc32)cc1	-5	0	-7	-2	-85	x
Cc1ccc(C)c(S(=O)(=O)Nc2ccccc2C(=O)Nc2cc(C)on2)c1	-4	-5	-2	58*	2	70*
Cc1oc(S(=O)(=O)N2CCCCC2)cc1NC(=O)Nc1ccc(F)cc1	-2	0	11	77*	6	87*
Nc1nc(SCC(=O)Nc2ccc([N+](=O)[O-])cc2Br)n[nH]1	0	0	4	2	-13	x
COc1cc(C)c(NC(=S)Nc2ccc(Cl)c(Cl)c2)cc1OC	0	1	8	100*	12	82*
O=C1c2cccc3cccc(c23)C(=O)N1CC1CCN(CC(O)COCc2ccc3c(c2)OCO3)CC1 (stereo not given)	-2	1	-9	56*	-10	5	MPTP swell DR=9.6*;MPTP cs DR=26*
CC1=NN(c2ccccc2)C(=O)/C1=C\c1ccc(Oc2ccc([N+](=O)[O-])cc2[N+](=O)[O-])cc1	-6	4	4	80*	7	70*
O=C1NC[C@@H](CCCCN2C[C@H](Cc3ccc(O)cc3)N(CCc3ccccc3)C(=O)C2=O)N(CCC2CCCCC2)C1=O	x	x	x	-4	8	x
CCCCCCCCN1C(=O)[C@H](CC(=O)N2CCC(c3ccccc3)CC2)C[C@@]2(C(=O)OC)CC(C)(C)CC=C12	x	x	x	0	x	x
CCN(CC)S(=O)(=O)c1cccc(NC(=O)CNc2cccc(S(=O)(=O)N3CCCC3)c2)c1	-7	-4	-20	90*	8	101*
Cc1ccc(S(=O)(=O)CC(=O)N(CCCN(C)C)c2nc3ccc(C)cc3s2)cc1	-6	1	x	90*	-3	-12	MPTP swell DR=4.5*;MPTP cs DR=75*
O=C(N/N=C/c1cc([N+](=O)[O-])cc(Br)c1O)C12CC3CCC(CC(C3)C1)C2	-6	0	-14	84*	32	28*
O=C(NCCNc1ccnc2cc(Cl)ccc12)c1ccccc1F	-2	-3	9	75*	-2	57*
Cc1cccc(NC(=O)c2nc[nH]c2C(=O)Nc2cccc(C)c2)c1	-4	-9	1	4	-1	x
CC(C)Nc1ccccc1	1	-1	x	0	-1	x
CC(=O)Nc1ccc(CN2C(=O)C(C)(C)ON=C2c2ccc(C(F)(F)F)cc2)cc1	x	x	x	-1	-1	x
FC(F)C(F)(F)c1cc(-c2ccc(Cl)cc2)n[nH]1	-3	5	4	47	19	x
Cc1cnc(C)c(Nc2nc(C(N)c3ccccc3)cs2)n1 (stereo not given)	x	x	x	2	-9	x
